# Tests used:
# Assay in all cases: PBM binding z-score (relative to random genomic background probes); higher = stronger binding; sequences stand for … in GC…GCGATTGACAGCGTAGAATGAAGG
# [1] = system: RARb homodimer (NR concentration 270 nM)
# Procedure, shortened: (§1)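 Custom Agilent 4×180K protein-binding microarrays carried double-stranded probes. Their 34-nt variable regions held direct-repeat seeds, single-nucleotide variants, half-site ablations and random human genomic background sequences. Arrays were incubated 1 h with ligand-free nuclear receptor dimers in PBS pH 7.4, 2% milk, 0.02% Triton X-100, 1 mM DTT, 0.2 mg/mL BSA and 0.4 mg/ml salmon testes DNA. Antibodies against each partner (one per run) detected binding, and scanned fluorescence was regression-normalized. Binding z-scores use random background probes as reference.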
# [2] = system: RARg:RXRa (NR concentration 270 nM, RXRa partner concentration 90 nM)
# Procedure, shortened: as §1
# [3] = system: RARg homodimer (NR concentration 270 nM)
# Procedure, shortened: as §1
# [4] = system: RXRa DBDmut IVT, anti-RXR (DBD mutation: RXRa K156A/R161A, NR concentration 90 nM)
# Procedure, shortened: as §1
# [5] = system: RXRa homodimer (NR concentration 180 nM)
# Procedure, shortened: as §1
# [6] = system: THRa:RXRa (NR concentration 90 nM, RXRa partner concentration 90 nM)
# Procedure, shortened: as §1
# [7] = system: THRa homodimer (NR concentration 90 nM)
# Procedure, shortened: as §1
# [8] = system: VDR homodimer (NR concentration 270 nM)
# Procedure, shortened: as §1
Sequence,PBM binding z-score [1],PBM binding z-score [2],PBM binding z-score [3],PBM binding z-score [4],PBM binding z-score [5],PBM binding z-score [6],PBM binding z-score [7],PBM binding z-score [8]
ATATGTAGGGTATCGGGTCATTCAGTTTGCGCAT,2.99,2.43,1.97,1.43,2.76,3.07,2.69,3.81
GCAGACAGGTGAGACGCAGGTAACTCAGGGTGGC,-0.0826,0.237,0.034,-0.867,0.28,0.763,-0.588,-0.464
GCCAGTTGGTCAGTAAAAGGTCACACACCGGTCG,5.25,5.38,4.92,0.354,5.25,3.38,1.65,1.83
CAAACTAGCTCAAAGGTCAAAGTCGAGCCAACCA,4.79,6.22,5.63,1.66,7.07,3.53,0.75,2.62
GCTAGTCGGTCAGTAAAAGGTCACACACCGGTCG,5.59,6.16,6.16,0.548,5.55,3.62,1.73,1.85
ATCGAAAGGTCGAAGTTGAGTATACCCACCCGAA,2.55,4.07,3.83,1.9,4.79,2.01,-0.00538,1.02
TCTAGTTGGTCACGGAGGTCACACCCGACGGGTA,3.93,4.53,4.61,0.865,4.68,3.44,2.28,3.22
ACTATTAGTTGAGACGTGGGCAACCGATAGGTTG,-0.524,-0.179,0.239,-0.00277,-0.275,-0.642,-1.02,-0.369
CCGACTGGGTCATAAGGTTACCATAAGCCAGCCC,3.46,4.62,3.25,0.935,3.8,3.13,1.94,0.993
GCTTGTAGATCAAGGGTAAGAAAGACTAAGCTAA,-0.585,-0.317,-0.393,-0.509,-0.00933,-0.138,-0.974,-0.486
CAAACTAGGCCACCGGAAGGTCAAAGTCCGCATG,4.21,4.82,4.07,0.796,4.1,2.93,1.18,2.29
TGAATGAGGTGATAAGATCAGGGAACGTTGCAAA,-0.0418,0.599,0.324,-0.998,0.631,1.43,0.185,-0.465
GGAACGAGGGCAAAATTGATAGCATCTGTCGACG,0.53,0.822,1.08,2.03,0.69,0.648,-0.431,0.356
CCGACTGGGGCAGGGTTACCATAACGCACAGCCA,1,0.693,0.718,-1.08,1.06,0.632,-0.0778,-0.615
